# Out of some 5,500 compounds screened, about 2,000 (36%) were called active. Another 18% or so got no clear call; they are omitted. The list shows a part of the results. Unmarked numbers belong to inactive results. No stated cut-off is given here; in the data, active means normalized growth mostly below about 0.91 (no sharp cut-off); inconclusive means no clear call, values can overlap the other calls; inactive means mostly above about 0.92.
# Assay: chemical genetic growth profiling, strain panel (AID 1159580);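 further: tested at 20 µM; growth read once vehicle control cultures reached saturation at 30 °C; 1 = growth at the plate median or of vehicle wells; lower values mean less growth of the strain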
# Details: growth OD
# [1] = S. cerevisiae deletion strains, locus YAL013W, strain DEP1, active compounds read low
# [2] = S. cerevisiae deletion strains, locus YBR229C, strain ROT2, active compounds read low
# [3] = S. cerevisiae deletion strains, locus YCL061C, strain MRC1, active compounds read low
# [4] = S. cerevisiae deletion strains, locus YDL101C, strain DUN1, active compounds read low
# [5] = S. cerevisiae deletion strains, locus YDL134C, strain PPH21, active compounds read low
# [6] = S. cerevisiae deletion strains, locus YDR150W, strain NUM1, active compounds read low
# [7] = S. cerevisiae deletion strains, locus YEL061C, strain CIN8, active compounds read low
# [8] = S. cerevisiae deletion strains, locus YGR078C, strain PAC10, active compounds read low
# [9] = S. cerevisiae deletion strains, locus YHR030C, strain SLT2, active compounds read low
# [10] = S. cerevisiae deletion strains, locus YHR087W, strain rtc3, active compounds read low
# [11] = S. cerevisiae deletion strains, locus YJR043C, strain POL32, active compounds read low
# [12] = S. cerevisiae deletion strains, locus YJR075W, strain HOC1, active compounds read low
# [13] = S. cerevisiae deletion strains, locus YLR039C, strain RIC1, active compounds read low
# [14] = S. cerevisiae deletion strains, locus YLR058C, strain SHM2 (second series), active compounds read low
# [15] = S. cerevisiae deletion strains, locus YLR085C, strain ARP6, active compounds read low
# [16] = S. cerevisiae deletion strains, locus YLR262C, strain YPT6, active compounds read low
# [17] = S. cerevisiae deletion strains, locus YML094W, strain GIM5, active compounds read low
# [18] = S. cerevisiae deletion strains, locus YMR219W, strain ESC1, active compounds read low
# [19] = S. cerevisiae deletion strains, locus YMR263W, strain SAP30, active compounds read low
# [20] = S. cerevisiae deletion strains, locus YMR307W, strain GAS1, active compounds read low
# [21] = S. cerevisiae deletion strains, locus YNL128W, strain TEP1, active compounds read low
# [22] = S. cerevisiae deletion strains, locus YNL153C, strain GIM3, active compounds read low
# [23] = S. cerevisiae deletion strains, locus YNL298W, strain CLA4 (second series), active compounds read low
# [24] = S. cerevisiae deletion strains, locus YNL322C, strain KRE1, active compounds read low
# [25] = S. cerevisiae deletion strains, locus YNR030W, strain Alg12, active compounds read low
# [26] = S. cerevisiae deletion strains, locus YPL055C, strain LGE1, active compounds read low
# [27] = S. cerevisiae deletion strains, locus YPL241C, strain CIN2, active compounds read low
# [28] = S. cerevisiae deletion strains, locus YPR135W, strain CTF4, active compounds read low
# [29] = S. cerevisiae strains, strain wild type, active compounds read low
# [30] = S. cerevisiae deletion strains, locus YGR229C, strain SMI1, active compounds read low
# [31] = S. cerevisiae deletion strains, locus YJL187C, strain SWE1, active compounds read low
smiles,measurement,setting,value
O=C(CN1CCOCC1)Nc1cc(C(F)(F)F)cc(C(F)(F)F)c1,normalized growth,[1],0.999
same,normalized growth,[2],1.01
same,normalized growth,[3],1.01
same,normalized growth,[4],1
same,normalized growth,[5],0.995
same,normalized growth,[6],1
same,normalized growth,[7],1.01
same,normalized growth,[8],1.01
same,normalized growth,[9],1.02
same,normalized growth,[10],0.995
same,normalized growth,[11],0.974
same,normalized growth,[12],0.986
same,normalized growth,[13],1.06
same,normalized growth,[14],1
same,normalized growth,[15],0.988
same,normalized growth,[16],1.05
same,normalized growth,[17],0.996
same,normalized growth,[18],1.01
same,normalized growth,[19],0.986
same,normalized growth,[20],1.01
same,normalized growth,[21],0.993
same,normalized growth,[22],0.99
same,normalized growth,[23],0.992
same,normalized growth,[24],1
same,normalized growth,[25],0.994
same,normalized growth,[26],0.972
same,normalized growth,[27],1.07
same,normalized growth,[28],1.02
same,normalized growth,[29],0.999
CC(C)(CC(=O)O)CC(=O)Nc1cc(C(F)(F)F)cc(C(F)(F)F)c1,normalized growth,[1],0.997
same,normalized growth,[2],1.01
same,normalized growth,[3],1.03
same,normalized growth,[4],0.997
same,normalized growth,[5],0.999
same,normalized growth,[6],0.993
same,normalized growth,[7],0.998
same,normalized growth,[8],1.01
same,normalized growth,[30],1
same,normalized growth,[9],1.01
same,normalized growth,[10],1
same,normalized growth,[31],1
same,normalized growth,[11],0.997
same,normalized growth,[12],0.997
same,normalized growth,[13],1.03
same,normalized growth,[14],1.01
same,normalized growth,[15],1.03
same,normalized growth,[16],1.02
same,normalized growth,[17],0.969
same,normalized growth,[18],1.01
same,normalized growth,[19],1.05
same,normalized growth,[20],0.967
same,normalized growth,[22],1.01
same,normalized growth,[23],1.01
same,normalized growth,[24],0.973
same,normalized growth,[25],0.537 (active)
same,normalized growth,"S. cerevisiae deletion strains, locus YOL006C, strain TOP1, active compounds read low",0.964
same,normalized growth,[26],1.01
same,normalized growth,[27],0.639 (active)
same,normalized growth,[28],1.06
CCOC(=O)C(O)(c1ccc(N)c(C)c1)C(F)(F)F (stereo not given),normalized growth,[1],0.995
same,normalized growth,[2],1
same,normalized growth,[4],0.996
same,normalized growth,[6],0.928
same,normalized growth,[7],0.988
same,normalized growth,[8],0.992
same,normalized growth,[9],0.953
same,normalized growth,[10],1.02
same,normalized growth,[31],1
same,normalized growth,[11],0.925
same,normalized growth,[12],0.991
same,normalized growth,[13],0.988
same,normalized growth,[14],1.01
same,normalized growth,[15],0.996
same,normalized growth,[16],1.02
same,normalized growth,[17],0.991
same,normalized growth,[18],0.982
same,normalized growth,[19],0.999
same,normalized growth,[20],0.946
same,normalized growth,[21],1.01
same,normalized growth,[22],0.993
same,normalized growth,[23],1
same,normalized growth,[24],1
same,normalized growth,[25],1.01
same,normalized growth,[26],0.935
same,normalized growth,[27],0.996
same,normalized growth,[28],0.982
same,normalized growth,[29],0.981
CCc1cccc(C)c1NC(=O)CC(C)(C)CC(=O)O,normalized growth,[1],0.988
same,normalized growth,[2],0.994
same,normalized growth,[4],1.02
same,normalized growth,[6],0.981
same,normalized growth,[7],0.992
same,normalized growth,[8],0.99
same,normalized growth,[30],0.992
same,normalized growth,[9],0.989
same,normalized growth,[10],1.01
same,normalized growth,[31],0.996
same,normalized growth,[11],0.995
same,normalized growth,[12],1.01
same,normalized growth,"S. cerevisiae deletion strains, locus YKL190W, strain CNB1, active compounds read low",0.987
same,normalized growth,[13],1.03
same,normalized growth,[14],0.996
same,normalized growth,[15],0.966
same,normalized growth,[16],1.02
same,normalized growth,[17],1.06
same,normalized growth,[18],0.996
same,normalized growth,[19],0.967
same,normalized growth,[20],0.983
same,normalized growth,[22],1.01
same,normalized growth,[23],1.01
same,normalized growth,[24],0.992
same,normalized growth,[25],1
same,normalized growth,[26],1.02
same,normalized growth,[27],1.01
same,normalized growth,[28],1.06

# Source: PubChem BioAssay AID1159580 (chemical genetic matrix, 2015)
